# From PubChem BioAssay (EPA / NIEHS)
# Records with an inconclusive call do not appear. The source made the active and inactive calls. The calls were made as follows, unless noted: active = hit-call score of the fitted dose curve at least 0.9, where 1 is the maximum; inconclusive = response in the unintended direction; inactive = score below 0.9.
# Assays:
# [1] = read-out: Intercellular Adhesion Molecule 1 (ICAM1), ICAM1 (gene 3383); assay: BSK_3C_ICAM1: BioMAP Diversity Plus: 3C Assay for Intercellular Adhesion Molecule 1 (ICAM1) Biomarker Activity (AID 2283003; active = hit-call score of the fitted dose curve at least 0.9, where 1 is the maximum; inactive = score below 0.9); settings: primary human endothelial cells (HUVEC); actives raise or lower the signal
# Method in brief: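 Using DMSO as baseline, bidirectional curve fitting was applied to ICAM-1 ELISA signals from HUVEC in the 3C system, measured 24 h after compound addition.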
# [2] = molecular target: human Retinoic Acid Receptor beta (RARb), RARB (gene 5915) (UniProt P10826); assay: ATG_RARb_TRANS: Attagene TRANS-FACTORIAL HepG2 Assay for human Retinoic Acid Receptor beta (AID 2283004)
# human Retinoic Acid Receptor beta (RARb), RARB (gene 5915), sequence (P10826 whole entry, looked up, the tested form may be a part): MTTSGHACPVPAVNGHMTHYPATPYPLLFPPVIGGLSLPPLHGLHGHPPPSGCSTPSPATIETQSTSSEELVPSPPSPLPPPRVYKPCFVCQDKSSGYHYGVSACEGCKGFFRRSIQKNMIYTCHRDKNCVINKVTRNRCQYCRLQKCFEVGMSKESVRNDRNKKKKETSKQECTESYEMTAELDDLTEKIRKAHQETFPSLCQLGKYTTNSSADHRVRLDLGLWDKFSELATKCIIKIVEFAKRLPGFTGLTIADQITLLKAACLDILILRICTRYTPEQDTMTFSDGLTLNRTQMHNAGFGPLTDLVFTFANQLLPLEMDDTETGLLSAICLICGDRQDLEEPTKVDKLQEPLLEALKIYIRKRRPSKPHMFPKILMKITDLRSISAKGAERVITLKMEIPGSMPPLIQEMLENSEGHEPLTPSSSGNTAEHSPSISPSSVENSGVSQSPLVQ
# Method in brief: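 Induction of reporter mRNA from a chimeric RARb-Gal4 construct was measured by RT-PCR, FAM labelling, HpaI digestion and capillary electrophoresis. Measurements followed 24 h compound treatment of transiently transfected human HepG2 liver cells, with DMSO as baseline.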
# [3] = molecular target: Retinoic acid receptor alpha (Homo sapiens) (UniProt P10276); assay: ATG_RARa_TRANS: Attagene TRANS-FACTORIAL HepG2 Assay for human Retinoic Acid Receptor alpha (RARa) (AID 2283005);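 as to AC50: potency for increased reporter signal meaning RARa activation over DMSO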
# Retinoic acid receptor alpha (Homo sapiens), sequence (P10276 whole entry, looked up, the tested form may be a part): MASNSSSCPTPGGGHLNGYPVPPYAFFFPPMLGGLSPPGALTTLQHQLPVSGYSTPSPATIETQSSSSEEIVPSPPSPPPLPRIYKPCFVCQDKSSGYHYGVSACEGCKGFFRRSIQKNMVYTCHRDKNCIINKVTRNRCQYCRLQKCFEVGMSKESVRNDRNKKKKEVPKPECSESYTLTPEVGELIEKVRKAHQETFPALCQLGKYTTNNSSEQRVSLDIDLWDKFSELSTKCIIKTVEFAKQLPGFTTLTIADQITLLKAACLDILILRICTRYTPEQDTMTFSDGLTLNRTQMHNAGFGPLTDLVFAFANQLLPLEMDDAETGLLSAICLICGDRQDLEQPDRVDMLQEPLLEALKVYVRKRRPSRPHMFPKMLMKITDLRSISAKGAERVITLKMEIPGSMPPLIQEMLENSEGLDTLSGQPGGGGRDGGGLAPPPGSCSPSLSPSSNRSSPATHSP
# Method in brief: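 HepG2 cells transiently transfected with multiple reporter units expressing chimeric RARα-GAL4 fusion, with GAL4-UAS-driven reporters. After 24 h compound exposure, reporter mRNA induction quantified by RT-PCR and capillary electrophoresis with fluorescent labeling; gain-of-signal fitted relative to DMSO control.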
# [4] = BSK_3C_Proliferation: Cell Proliferation Assessment in the BioMAP Diversity Plus: 3C Assay (AID 2283006; active = hit-call score of the fitted dose curve at least 0.9, where 1 is the maximum; inactive = score below 0.9;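 as to AC50: potency may reflect either rise or fall in cell number versus DMSO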); settings: primary human endothelial cells (HUVEC)
# Method in brief: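 Measured here: sulforhodamine B (0.1%) staining of TCA-fixed sub-confluent umbilical vein endothelial cultures 48 h post-dosing, absorbance 560 nm. DMSO served as negative control and baseline; both signal gain and loss were modelled.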
# [5] = molecular target: Peroxisome proliferator-activated receptor gamma (Homo sapiens) (UniProt P37231); assay: ATG_PPARg_TRANS: Attagene TRANS-FACTORIAL HepG2 Assay for human Peroxisome Proliferator-activated Receptor-gamma (PPARg) (AID 2283007)
# Peroxisome proliferator-activated receptor gamma (Homo sapiens), sequence (P37231 whole entry, looked up, the tested form may be a part): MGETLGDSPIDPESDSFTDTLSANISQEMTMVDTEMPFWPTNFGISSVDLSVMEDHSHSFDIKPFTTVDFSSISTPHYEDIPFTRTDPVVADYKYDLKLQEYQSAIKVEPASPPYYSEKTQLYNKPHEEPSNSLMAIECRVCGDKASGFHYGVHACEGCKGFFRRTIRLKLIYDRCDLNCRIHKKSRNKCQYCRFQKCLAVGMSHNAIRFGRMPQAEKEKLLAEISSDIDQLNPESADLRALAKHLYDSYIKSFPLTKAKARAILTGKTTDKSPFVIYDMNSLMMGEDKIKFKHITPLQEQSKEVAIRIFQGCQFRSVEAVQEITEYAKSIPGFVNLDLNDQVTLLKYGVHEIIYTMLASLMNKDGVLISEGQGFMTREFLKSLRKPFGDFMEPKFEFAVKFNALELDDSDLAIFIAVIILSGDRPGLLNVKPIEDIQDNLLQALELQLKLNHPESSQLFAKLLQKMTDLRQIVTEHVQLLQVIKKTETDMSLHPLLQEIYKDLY
# Method in brief: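 Chimeric NR-Gal4 transactivation is measured in transiently transfected HepG2 cells by reporter mRNA induction at 24 h. Detection uses RT-PCR with fluorescent labelling and capillary electrophoresis; DMSO defines baseline.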
# [6] = molecular target: Nuclear receptor subfamily 1 group I member 2 (Homo sapiens) (UniProt O75469); assay: ATG_PXR_TRANS: Attagene TRANS-FACTORIAL HepG2 Assay for human Pregnane X Receptor (PXR) (AID 2283008)
# Nuclear receptor subfamily 1 group I member 2 (Homo sapiens), sequence (O75469 whole entry, looked up, the tested form may be a part): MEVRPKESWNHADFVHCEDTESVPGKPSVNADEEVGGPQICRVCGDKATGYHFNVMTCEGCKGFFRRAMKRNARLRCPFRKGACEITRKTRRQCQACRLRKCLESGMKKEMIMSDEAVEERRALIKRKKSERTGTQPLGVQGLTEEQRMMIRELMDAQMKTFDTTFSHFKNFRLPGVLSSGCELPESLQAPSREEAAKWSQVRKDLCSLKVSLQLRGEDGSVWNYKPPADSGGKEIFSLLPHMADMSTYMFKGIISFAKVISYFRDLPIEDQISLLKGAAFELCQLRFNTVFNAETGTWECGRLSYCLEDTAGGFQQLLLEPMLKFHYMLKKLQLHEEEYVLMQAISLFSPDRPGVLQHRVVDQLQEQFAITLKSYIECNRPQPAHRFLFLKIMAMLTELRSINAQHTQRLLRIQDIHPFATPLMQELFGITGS
# Method in brief: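 Transient HepG2 transfectants carrying multiplexed reporter transcription units; PXR activity read through a Gal4 chimera. 24 h exposure. RT-PCR/CE fluorescence; upward curve fit referenced to DMSO.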
# [7] = molecular target: human Retinoic Acid Receptor gamma (RARg), RARG (gene 5916) (UniProt P13631); assay: ATG_RARg_TRANS: Attagene TRANS-FACTORIAL HepG2 Assay for human Retinoic Acid Receptor gamma (RARg) (AID 2283009)
# human Retinoic Acid Receptor gamma (RARg), RARG (gene 5916), sequence (P13631 whole entry, looked up, the tested form may be a part): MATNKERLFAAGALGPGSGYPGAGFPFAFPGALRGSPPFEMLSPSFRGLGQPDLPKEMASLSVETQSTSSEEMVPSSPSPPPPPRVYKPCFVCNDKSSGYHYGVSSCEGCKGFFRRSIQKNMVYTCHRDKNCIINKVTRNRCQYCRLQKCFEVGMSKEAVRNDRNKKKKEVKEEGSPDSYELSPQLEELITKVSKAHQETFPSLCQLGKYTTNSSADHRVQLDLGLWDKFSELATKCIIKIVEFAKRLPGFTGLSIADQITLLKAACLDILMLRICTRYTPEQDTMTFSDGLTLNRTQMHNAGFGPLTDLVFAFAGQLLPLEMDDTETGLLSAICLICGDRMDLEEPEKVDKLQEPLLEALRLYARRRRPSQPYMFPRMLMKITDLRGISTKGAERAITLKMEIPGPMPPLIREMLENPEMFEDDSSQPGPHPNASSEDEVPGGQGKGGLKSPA
# Method in brief: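 Gain-of-signal relative to DMSO is reported from fluorescent capillary electrophoresis of RT-PCR reporter products. These came from HepG2 cells expressing transfected RARg-GAL4 chimeras with UAS reporters, harvested 24 h after dosing.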
# [8] = molecular target: human RAR-related Orphan Receptor beta (RORb), RORB (gene 6096) (UniProt Q92753); assay: ATG_RORb_TRANS: Attagene TRANS-FACTORIAL HepG2 Assay for human RAR-related Orphan Receptor beta (RORb) (AID 2283010)
# human RAR-related Orphan Receptor beta (RORb), RORB (gene 6096), sequence (Q92753 whole entry, looked up, the tested form may be a part): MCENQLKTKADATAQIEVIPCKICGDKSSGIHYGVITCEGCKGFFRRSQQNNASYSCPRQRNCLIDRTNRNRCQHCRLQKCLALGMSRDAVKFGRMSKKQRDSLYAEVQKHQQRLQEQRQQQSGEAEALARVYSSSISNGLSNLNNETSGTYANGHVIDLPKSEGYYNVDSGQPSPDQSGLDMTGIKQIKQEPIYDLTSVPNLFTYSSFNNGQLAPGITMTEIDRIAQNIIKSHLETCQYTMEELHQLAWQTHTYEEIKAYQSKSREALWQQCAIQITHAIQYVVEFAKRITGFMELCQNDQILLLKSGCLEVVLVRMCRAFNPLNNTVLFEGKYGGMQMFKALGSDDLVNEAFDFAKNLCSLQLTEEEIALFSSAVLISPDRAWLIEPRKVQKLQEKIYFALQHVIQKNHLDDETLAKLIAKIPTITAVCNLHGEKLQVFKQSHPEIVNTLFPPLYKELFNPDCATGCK
# Method in brief: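 Multiplexed transcription-factor reporter assay: HepG2 cells transiently carrying NR-Gal4/GAL4-UAS constructs, 24 h treatment, mRNA quantified by RT-PCR plus capillary electrophoresis fluorescence; activity scored as induction over DMSO.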
# [9] = molecular target: human Peroxisome Proliferator-activated Receptor delta (PPARd), PPARD (gene 5467) (UniProt Q03181); assay: ATG_PPARd_TRANS: Attagene TRANS-FACTORIAL HepG2 Assay for human Peroxisome Proliferator-activated Receptor delta (PPARd) (AID 2283002)
# human Peroxisome Proliferator-activated Receptor delta (PPARd), PPARD (gene 5467), sequence (Q03181 whole entry, looked up, the tested form may be a part): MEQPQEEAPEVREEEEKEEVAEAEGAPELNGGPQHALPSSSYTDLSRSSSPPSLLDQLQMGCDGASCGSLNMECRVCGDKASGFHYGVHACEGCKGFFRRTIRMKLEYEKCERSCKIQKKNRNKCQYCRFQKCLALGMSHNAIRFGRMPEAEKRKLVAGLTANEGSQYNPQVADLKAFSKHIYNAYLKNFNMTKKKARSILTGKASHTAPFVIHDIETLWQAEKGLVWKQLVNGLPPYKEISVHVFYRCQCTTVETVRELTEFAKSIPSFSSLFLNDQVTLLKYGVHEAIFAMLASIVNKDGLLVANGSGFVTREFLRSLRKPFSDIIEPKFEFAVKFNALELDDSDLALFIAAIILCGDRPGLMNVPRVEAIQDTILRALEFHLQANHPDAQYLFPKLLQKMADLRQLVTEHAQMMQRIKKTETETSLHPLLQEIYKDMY
# Method in brief: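 Measured quantity: GAL4-UAS reporter transcript induction in HepG2 after 24 h chemical dosing, with NR-Gal4 chimeras supplied by transient transfection. Detection by RT-PCR and capillary electrophoresis; upward fit against DMSO.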
compound,measurement,setting,value
CN(c1nccc(=O)[nH]1)C1CCN(c2nc3ccccc3n2Cc2ccc(F)cc2)CC1,outcome,[1],inactive
same,outcome,[2],inactive
same,outcome,[3],inactive
same,outcome,[4],inactive
same,outcome,[5],inactive
same,outcome,[6],inactive
same,outcome,[7],inactive
CCNCCO,outcome,[2],inactive
same,outcome,[5],inactive
COc1ccc(CCN2CCC(Nc3nc4ccccc4n3Cc3ccc(F)cc3)CC2)cc1,outcome,[1],inactive
same,outcome,[2],inactive
same,outcome,[3],inactive
same,AC50,[4],6.51 µM (active)
same,outcome,[6],inactive
same,outcome,[7],inactive
same,outcome,[8],inactive
CCOc1ccc(NC(=O)CC(C)O)cc1 (stereo unspecified),outcome,[2],inactive
same,outcome,[3],inactive
same,outcome,[6],inactive
O=C(O)c1cccnc1C(=O)O,outcome,[2],inactive
same,outcome,[3],inactive
same,outcome,[7],inactive
CN(C)CCOC(C)(c1ccccc1)c1ccccn1 (stereo unspecified),outcome,[9],inactive
same,outcome,[6],inactive
same,outcome,[7],inactive
same,outcome,[8],inactive
C=CC(=O)OCCCC,outcome,[2],inactive
same,outcome,[3],inactive
same,outcome,[6],inactive
same,outcome,[7],inactive
O=C(CC(=O)c1ccccc1)c1ccccc1,outcome,[9],inactive
same,AC50,[6],28.2 µM (active)
Cc1ccc(C)o1,outcome,[9],inactive
same,outcome,[7],inactive
CCCCCCOC(=O)CCC,outcome,[2],inactive
same,outcome,[3],inactive
same,AC50,[6],15.1 µM (active)
same,outcome,[7],inactive
CS(=O)(=O)c1ccc(Cl)cc1,outcome,[9],inactive
same,outcome,[6],inactive
same,outcome,[8],inactive
CCC1(C)NC(=O)NC1=O (stereo unspecified),outcome,[2],inactive
same,outcome,[7],inactive
same,outcome,[8],inactive
C[C@H]1C[C@@H](O)CC(C)(C)C1,outcome,[2],inactive
same,outcome,[3],inactive
same,outcome,[6],inactive
same,outcome,[7],inactive
same,outcome,[8],inactive
CCc1cc(C(C)(C)C)c(O)c(C(C)(C)C)c1,outcome,[2],inactive
same,outcome,[3],inactive
same,AC50,[5],61 µM (active)
same,AC50,[6],26.8 µM (active)
CCCCC(CC)C(=O)OC(C)C (stereo unspecified),outcome,[2],inactive
same,outcome,[5],inactive
same,outcome,[6],inactive
same,outcome,[8],inactive
CSc1c(Cl)c(Cl)c(Cl)c(Cl)c1Cl,outcome,[2],inactive
same,AC50,[5],6.23 µM (active)
same,AC50,[6],8.95 µM (active)
same,outcome,[7],inactive
CC1(C)O[C@@H]2C[C@H]3[C@@H]4CCC5=CC(=O)C=C[C@]5(C)[C@@]4(F)[C@@H](O)C[C@]3(C)[C@]2(C(=O)CO)O1,outcome,[9],inactive
same,AC50,[6],4.98 µM (active)
same,outcome,[8],inactive
CSCCC=O,outcome,[1],inactive
same,outcome,[4],inactive
same,AC50,[6],10.6 µM (active)
same,outcome,[8],inactive
CC1CC(O)CC(C)(C)C1 (stereo unspecified),outcome,[2],inactive
same,outcome,[3],inactive
same,outcome,[6],inactive
same,outcome,[7],inactive
same,outcome,[8],inactive
CS(=O)(=O)c1ccc(C2=C(c3ccccc3)C(=O)OC2)cc1,outcome,[1],inactive
same,outcome,[2],inactive
same,outcome,[4],inactive
same,outcome,[5],inactive
same,outcome,[6],inactive
C[C@H](CCC(=O)NCC(=O)O)[C@H]1CC[C@H]2[C@@H]3[C@H](O)C[C@@H]4C[C@H](O)CC[C@]4(C)[C@H]3C[C@H](O)[C@]12C,outcome,[2],inactive
same,outcome,[3],inactive
same,outcome,[5],inactive
same,outcome,[8],inactive
C=C(C)C(=O)OCC(CC)(COC(=O)C(=C)C)COC(=O)C(=C)C,outcome,[1],inactive
same,AC50,[4],13.9 µM (active)
same,outcome,[6],inactive
CC(C)CCCCCCc1ccc(OCCOCCO)cc1,outcome,[2],inactive
same,AC50,[3],10.2 µM (active)
same,outcome,[6],inactive
same,outcome,[7],inactive
OC[C@H]1O[C@@H](Oc2ccc(O)cc2)[C@H](O)[C@@H](O)[C@@H]1O,outcome,[9],inactive
same,outcome,[6],inactive
Cc1c(Cl)cccc1[N+](=O)[O-],outcome,[9],inactive
same,outcome,[6],inactive
C[C@@H]1CCN(C(=O)[C@H](CCCN=C(N)N)NS(=O)(=O)c2cccc3c2NC[C@H](C)C3)[C@@H](C(=O)O)C1,outcome,[1],inactive
same,outcome,[2],inactive
same,outcome,[4],inactive
same,outcome,[5],inactive
same,outcome,[7],inactive
Brc1ccc(Br)c(Br)c1,outcome,[3],inactive
same,outcome,[5],inactive
same,outcome,[6],inactive
same,outcome,[7],inactive
same,outcome,[8],inactive
C1=CC2C3C=CC(C3)C2C1 (stereo unspecified),outcome,[1],inactive
same,outcome,[3],inactive
same,outcome,[4],inactive
same,outcome,[5],inactive
same,outcome,[6],inactive
same,outcome,[7],inactive
same,outcome,[8],inactive
OCCCCC(O)CO (stereo unspecified),outcome,[2],inactive
same,outcome,[3],inactive
same,outcome,[6],inactive
same,outcome,[8],inactive
CCC(=O)O[C@@H]1C[C@H]2CC[C@]1(C)C2(C)C,outcome,[2],inactive
same,outcome,[3],inactive
same,outcome,[6],inactive
same,outcome,[7],inactive
same,outcome,[8],inactive
CC(C)(CO)[C@@H](O)C(=O)NCCC(=O)O,outcome,[9],inactive
same,outcome,[6],inactive
same,outcome,[7],inactive
O=C(Nc1ccc2c(O)c(N=Nc3ccc(N=Nc4ccc(S(=O)(=O)O)cc4)cc3)c(S(=O)(=O)O)cc2c1)c1ccccc1,outcome,[1],inactive
same,outcome,[4],inactive
same,outcome,[5],inactive
same,outcome,[6],inactive
CCCC[P+](CCCC)(CCCC)CCCC,outcome,[3],inactive
same,outcome,[6],inactive
c1ccc(CN(Cc2ccccc2)Cc2ccccc2)cc1,outcome,[6],inactive
same,outcome,[7],inactive
C#CC(C)N(C)C(=O)Nc1ccc(Cl)cc1 (stereo unspecified),outcome,[5],inactive
same,outcome,[6],inactive
same,outcome,[7],inactive
same,outcome,[8],inactive
CC1(C)O[C@@H]2[C@@H](CO[C@@]3(COS(N)(=O)=O)OC(C)(C)O[C@@H]23)O1,outcome,[5],inactive
same,outcome,[6],inactive
CC(=O)OCCCc1ccccc1,outcome,[3],inactive
same,outcome,[6],inactive
same,outcome,[7],inactive
OC[C@H]1O[C@@H]2O[C@H]3[C@H](O)[C@@H](O)[C@@H](O[C@H]4[C@H](O)[C@@H](O)[C@@H](O[C@H]5[C@H](O)[C@@H](O)[C@@H](O[C@H]6[C@H](O)[C@@H](O)[C@@H](O[C@H]7[C@H](O)[C@@H](O)[C@@H](O[C@H]8[C@H](O)[C@@H](O)[C@@H](O[C@H]9[C@H](O)[C@@H](O)[C@@H](O[C@H]1[C@H](O)[C@H]2O)O[C@@H]9CO)O[C@@H]8CO)O[C@@H]7CO)O[C@@H]6CO)O[C@@H]5CO)O[C@@H]4CO)O[C@@H]3CO,outcome,[5],inactive
same,outcome,[8],inactive
